Assay results taken from PubChem BioAssay (EPA / NIEHS).
Inconclusive results are not listed. The source made the active and inactive calls. How the source made its calls: active means hit-call score of the fitted dose curve at least 0.9, where 1 is the maximum; inconclusive means response in the unintended direction; inactive means score below 0.9.

Assay: ATG_GAL4_TRANS: Attagene TRANS-FACTORIAL HepG2 Assay for GAL4 (Internal Marker) (AID 2282976)
Settings: HepG2 Attagene TRANS GAL4 internal marker reporter
Experimental: ATG_TRANS is a cell-based, multiplexed-readout assay that uses HepG2, a human liver cell line, with measurements taken at 24 hours after chemical dosing in a 24-well plate.ATG_GAL4_TRANS is one of 30 assay component(s) measured or calculated from the ATG_TRANS assay. It is designed to make measurements of mRNA induction, a form of inducible reporter, as detected with fluorescence intensity signals by Reverse transcription polymerase chain reaction (RT-PCR) and Capillary electrophoresis technology.Data from the assay component ATG_GAL4_TRANS was analyzed into 1 assay endpoint. This assay endpoint, ATG_GAL4_TRANS, was analyzed in the positive analysis fitting direction relative to DMSO as the negative control and baseline of activity. Using a type of inducible reporter, measures of mRNA for gain-of-signal activity can be used to understand the background control at the transcription factor-level as they relate to the gene . Furthermore, this assay endpoint can be referred to as a secondary readout, because this assay has produced multiple assay endpoints where this one serves a background control function. To generalize the intended target to other relatable targets, this assay endpoint is annotated to the background measurement intended target family, where the subfamily is baseline control.
Human liver HepG2 cells are transiently transfected with multiple reporter transcription units (MRTUs) in 6-well plates using FuGene 6 reagent (Roche; 3 ml FuGene/1 mg DNA). The MRTU constructs are regulated by a cis-regulating element (promoter). […] A major difference between the CIS and TRANS system is that in CIS activities of endogenous TFs are measured, whereas the TRANS assay evaluates changes in activities of exogenous, chimeric NR-Gal4 proteins. […] At the end of 24 hour incubation, total RNA was isolated using TriZol reagent (Invitrogen). The isolated RNA is then reverse-transcribed using oligo(dT) primer and Mo-MLV reverse transcriptase (Invitrogen) with DNAse I (Ambion) treatment for 30 min. The one-tenth of the produced cDNA was amplified by PCR using Taq DNA polymerase (Invitrogen) and two reporter sequence-specific primers. The PCR products were fluorescently labeled by primer extension with 6-arboxyfluorescein (6-FAM) 5'-labeled reporter sequence-specific primer (2 min at 95 C, 20 s at 68 C and 10 min at 72 C) and these products were digested with 5U of HpaI (New England Biolabs) for 2h at 37 C. The fragments were purified using Qiaquick PCR columns (Qiagen), analyzed on an ABI 3130xL genetic analyzer (Applied Biosystems) with peak positions identified by using a set of X-rhodamine (ROX)-labeled MapMarker1000 molecular weight standards (BioVentures). The raw capillary electrophoresis data was processed using Attagraph software (Attagene).

outcome, inactive:
CCO[Si](CCCNC(N)=O)(OCC)OCC
CN1C(=O)CC[C@H]1c1cccnc1
C[C@]12CC[C@@H]3c4ccc(O)cc4CC[C@H]3[C@@H]1CC[C@H]2O
CCCCCc1ccc(N)cc1
CCOC(=O)O[C@H](C)OC(=O)c1ccc2c(c1)cc(C(=O)NC1CCN(C(C)C)CC1)n2Cc1cc(-c2ccc(Cl)s2)on1
CC1(C)NC(=O)N(c2ccc([N+](=O)[O-])c(C(F)(F)F)c2)C1=O
O=C(O)Cc1cc(I)c(Oc2ccc(O)c(I)c2)c(I)c1
CC(C)(C)c1cc(/C=C2\SC(N)=NC2=O)cc(C(C)(C)C)c1O
CCN(Cc1cccnc1)C(=O)c1cccc(Cl)c1[C@]1(C)C(=O)N(Cc2ccc(OC)cc2OC)c2ccc(Cl)cc21
O=C1O[C@H]([C@@H](O)CO)C(O)=C1O
CN1C(=O)N(c2ccccc2Br)Cc2cnc(Nc3ccc4c(c3)OCC(CO)O4)nc21 (stereo not drawn)
Cc1c2ccccc2c(C)c2c1ccc1ccccc12
CC(C)(c1cc(Br)c(O)c(Br)c1)c1cc(Br)c(O)c(Br)c1
COc1ccc2cc(S(=O)(=O)N[C@H](CC(=O)N[C@H](Cc3ccc(CN4[C@H](C)CCC[C@@H]4C)cc3)C(=O)N(C)C(C)C)c3ccc4c(c3)OCO4)ccc2c1
CCCCCCCCN(C)CCCCCCCC
CC/C(=C(/CC)c1ccc(O)cc1)c1ccc(O)cc1
Clc1ccccc1C(c1ccccc1)(c1ccccc1)n1ccnc1
CC[C@@H]1C[C@H](N(Cc2cc(C(F)(F)F)cc(C(F)(F)F)c2)C(C)=O)c2cc(C(F)(F)F)ccc2N1C(=O)OC(C)C
Oc1ccccc1
O=c1c(-c2ccc(O)cc2)coc2cc(O)cc(O)c12
O=CCCCC=O
O=C1CCC(C2CCCCC2)CC1
O=C=NCCCCCCN=C=O
O=c1ccc2ccccc2o1
O=C(O)c1ccccc1C(=O)OCc1ccccc1
Cc1ncc(CO)c(CO)c1O
CCCCOC(=O)c1ccc(O)cc1
c1ccc2n[nH]nc2c1
COc1cccc([C@H](O)C2CCN(CCc3ccc(F)cc3)CC2)c1OC
CCCCCCCCCCCO
Cc1cccc2ccccc12
CO[C@H]1/C=C/O[C@@]2(C)Oc3c(C)c(O)c4c(O)c(c(/C=N/N5CCN(C)CC5)c(O)c4c3C2=O)NC(=O)/C(C)=C\C=C\[C@H](C)[C@H](O)[C@@H](C)[C@@H](O)[C@@H](C)[C@H](OC(C)=O)[C@@H]1C
OCCO
CC(O)CC(C)(C)O (stereo not drawn)
CCCCCCCCCC(=O)O
OC12N=C(c3ccccc3)SC1Cc1cc(Cl)ccc12 (stereo not drawn)
NC(=O)c1nc(-c2cccc(-c3cc(F)ccc3OCC(F)(F)C(F)(F)F)c2)n[nH]1
CC[C@H](NC(=O)c1cc(F)ccc1NS(=O)(=O)c1cccc2cccnc12)c1ccccc1
